In PubChem BioAssay AID1159580 (chemical genetic matrix, 2015):
“And” between values parts separate entries of the source, which are not always exact repeats. Equal values may be shown once. Hit rate of the full screen: of about 5,500 compounds, about 2,000 (36%) were called active. Roughly 18% stayed inconclusive and do not appear here. No stated cut-off is given here; in the data, active means normalized growth mostly below about 0.91 (no sharp cut-off); inconclusive means no clear call, values can overlap the other calls; inactive means mostly above about 0.92. The list shows a part of the results.

Experiment: chemical genetic growth profiling, strain panel (AID 1159580);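 further: tested at 20 µM; growth read once vehicle control cultures reached saturation at 30 °C; 1 = growth at the plate median or of vehicle wells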
Conditions: S. cerevisiae deletion strains, growth OD

Measured: normalized growth

CON
inactive: locus YAL013W, strain DEP1, stronger effect = lower value 0.992 | locus YAL021C, strain ccr4, stronger effect = lower value 0.994 | locus YAL026C, strain drs2, stronger effect = lower value 1.01 | locus YAL030W, strain snc1, stronger effect = lower value 1.02 | locus YBL061C, strain skt5, stronger effect = lower value 1.01 | locus YBR009C, strain hhf1, stronger effect = lower value 1.01 | locus YBR021W, strain FUR4, stronger effect = lower value 1 | locus YBR023C, strain chs3, stronger effect = lower value 1.01 | locus YBR171W, strain sec66, stronger effect = lower value 0.995 | locus YBR229C, strain ROT2, stronger effect = lower value 1 | locus YBR231C, strain swc5, stronger effect = lower value 1.01 | locus YBR279W, strain paf1, stronger effect = lower value 0.991 | locus YCL011C, strain gbp2, stronger effect = lower value 1.02 | locus YCL016C, strain dcc1, stronger effect = lower value 1.04 | locus YCL029C, strain bik1, stronger effect = lower value 0.976 | locus YCL069W, strain vba3, stronger effect = lower value 0.976 | locus YCR088W, strain abp1, stronger effect = lower value 0.987 | locus YDL005C, strain med2, stronger effect = lower value 0.994 | locus YDL035C, strain GPR1, stronger effect = lower value 0.988 | locus YDL040C, strain nat1, stronger effect = lower value 0.994 | locus YDL074C, strain BRE1, stronger effect = lower value 1.04 | locus YDL101C, strain DUN1, stronger effect = lower value 1.01 | locus YDL134C, strain PPH21, stronger effect = lower value 0.997 | locus YDL185W, strain tfp1, stronger effect = lower value 0.968 | locus YDL192W, strain arf1, stronger effect = lower value 0.986 | locus YDR001C, strain nth1, stronger effect = lower value 0.998 | locus YDR069C, strain doa4, stronger effect = lower value 1.02 | locus YDR101C, strain arx1, stronger effect = lower value 1.02 | locus YDR137W, strain rgp1, stronger effect = lower value 1.03 | locus YDR150W, strain NUM1, stronger effect = lower value 0.993 | locus YDR159W, strain sac3, stronger effect = lower value 0.993 | locus YDR162C, strain NBP2, stronger effect = lower value 0.98 | locus YDR195W, strain ref2 0.993 | locus YDR297W, strain sur2, stronger effect = lower value 1.02 | locus YDR318W, strain mcm21, stronger effect = lower value 0.99 | locus YDR334W, strain swr1, stronger effect = lower value 0.975 | locus YDR335W, strain msn5, stronger effect = lower value 1.02 | locus YDR388W, stronger effect = lower value 1.01 | locus YDR392W, strain spt3, stronger effect = lower value 1.12 | locus YDR502C, strain sam2, stronger effect = lower value 0.999 | locus YEL003W, strain gim4, stronger effect = lower value 0.993 | locus YEL037C, strain rad23, stronger effect = lower value 0.984 | locus YEL061C, strain CIN8 (second series), stronger effect = lower value 0.99 | locus YEL061C, strain CIN8, stronger effect = lower value 0.997 | locus YER015W, strain faa2, stronger effect = lower value 1.01 | locus YER016W, strain bim1, stronger effect = lower value 1.02 | locus YER110C, stronger effect = lower value 0.981 | locus YER111C, strain swi4, stronger effect = lower value 1.01 | locus YER155C, strain BEM2 (second series), stronger effect = lower value 1.05 | locus YER155C, strain BEM2, stronger effect = lower value 0.991 | locus YER167W, strain BCK2, stronger effect = lower value 0.997 | locus YFR010W, strain ubp6, stronger effect = lower value 0.976 | locus YGL078C, strain dbp3, stronger effect = lower value 0.984 | locus YGL086W, strain mad1, stronger effect = lower value 1.02 | locus YGL167C, strain pmr1, stronger effect = lower value 0.993 | locus YGL173C, strain kem1, stronger effect = lower value 0.998 | locus YGL227W, strain vid30, stronger effect = lower value 0.995 | locus YGL240W, strain doc1, stronger effect = lower value 0.994 | locus YGL248W, strain PDE1, stronger effect = lower value 1.02 | locus YGL253W, strain hxk2, stronger effect = lower value 1.01 | locus YGR135W, strain pre9, stronger effect = lower value 0.982 | locus YGR229C, strain SMI1, stronger effect = lower value 1.01 | locus YGR252W, strain gcn5, stronger effect = lower value 1.03 | locus YHR013C, strain ard1, stronger effect = lower value 1.03 | locus YHR027C, strain rpn1, stronger effect = lower value 1.02 | locus YHR030C, strain SLT2, stronger effect = lower value 0.989 and 0.974 | locus YHR079C, strain IRE1 (second series), stronger effect = lower value 0.98 | locus YHR079C, strain IRE1, stronger effect = lower value 0.987 | locus YHR094C, strain hxt1, stronger effect = lower value 1 | locus YHR129C, strain ARP1, stronger effect = lower value 0.997 | locus YHR142W, strain chs7, stronger effect = lower value 1.01 | locus YHR200W, strain rpn10, stronger effect = lower value 0.969 | locus YIL066C, strain RNR3, stronger effect = lower value 1.02 | locus YIL073C, strain SPO22, stronger effect = lower value 0.941 | locus YIL125W, strain kgd1, stronger effect = lower value 0.999 | locus YIR030C, strain dcg1, stronger effect = lower value 0.993 | locus YJL092W, strain hpr5, stronger effect = lower value 0.998 | locus YJL095W, strain BCK1 (second series), stronger effect = lower value 1.02 | locus YJL095W, strain BCK1, stronger effect = lower value 1.06 and 0.986 | locus YJL115W, strain asf1, stronger effect = lower value 0.989 | locus YJL129C, strain trk1, stronger effect = lower value 1.02 | locus YJL134W, strain LCB3, stronger effect = lower value 0.99 | locus YJL154C, strain vps35, stronger effect = lower value 0.981 | locus YJL164C, strain tpk1, stronger effect = lower value 0.996 | locus YJL166W, strain qcr8, stronger effect = lower value 0.981 | locus YJL168C, strain set2, stronger effect = lower value 0.996 | locus YJL187C, strain SWE1 (second series), stronger effect = lower value 1.01 | locus YJR043C, strain POL32, stronger effect = lower value 1.01 | locus YJR066W, strain TOR1, stronger effect = lower value 0.92
